STK33 kin inh: inhibitors of human STK33 kinase | inhibition, % at 12.5 µM | 27,000 compounds, 0.44% hits | Q9BYT3 | ADP-Glo luminescence, MBP substrate; in the data active = inhibition above about 20%; inconclusive = no clear call, values can overlap the other calls
ID4 binder: ID4 (human) binding; P47928; small molecule microarray, Flag-ID4 binding, fluorescence F/B; calls only; 31,000 compounds, 1.2% hits; AID 624137; call rule not given here;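 note: a binder raises fluorescence above local background on the spot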
Target sequence (P47928 whole entry, looked up): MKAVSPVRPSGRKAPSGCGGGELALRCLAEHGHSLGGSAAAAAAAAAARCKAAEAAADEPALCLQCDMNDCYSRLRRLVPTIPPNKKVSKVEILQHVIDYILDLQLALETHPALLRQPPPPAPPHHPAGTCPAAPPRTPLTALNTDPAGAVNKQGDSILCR
* hit, by the source's call; i = inactive; ? = inconclusive; nt = not tested or not shown; + = active, no number. Only a selection was taken, and hits are over-represented in it overall.

SMILES	STK33 kin inh	ID4 binder
COc1ccc([Si](C)(C)[C@H]2[C@H](CCO)O[C@@]3(C(=O)N(Cc4ccc(N5CCOC5=O)cc4)c4ccccc43)[C@@H]2C)cc1	?	i
Cc1ccc([N+](=O)[O-])cc1N(CC(=O)Nc1ccc(Cl)cc1)S(C)(=O)=O	-0.3	i
C[C@@H]1CN([C@H](C)CO)C(=O)c2cc(-c3cccnc3)cnc2O[C@H]1CN(C)C	nt	i
C[C@H](CO)N1C[C@H](C)[C@H](CN(C)C(=O)c2cccc(F)c2)Oc2ncc(-c3ccccc3)cc2C1=O	nt	+
C[C@@H]1CCCCO[C@H](CN(C)C(=O)c2ccccc2)[C@@H](C)CN([C@@H](C)CO)C(=O)c2cc(NS(C)(=O)=O)ccc2O1	nt	i
Cc1cc(S(=O)(=O)NCC(=O)O)ccc1F	0.1	i
CCOc1ccc(-n2c(C)nnc2SCC(=O)Nc2ccc(Br)cc2F)cc1	0.2	i
C=C(C(=O)O)C(CCCCCCO)C(=O)O (stereo not given)	-6.4	+
COc1ccc(-c2cn(CCNC(=O)[C@H](Cc3ccccc3)NS(=O)(=O)c3ccc(C)cc3)nn2)cc1OC	nt	+
O=C(CSc1nnc(-c2ccncc2)n1-c1ccc(F)cc1)Nc1ccc(Cl)cc1	1.9	i
O=C(NC(=S)Nc1ccc(Cl)c(C(=O)O)c1)c1cccc(COc2ccccc2)c1	-1.0	+
C[C@H]1CN([C@@H](C)CO)C(=O)c2cc(-c3cccc(F)c3)cnc2O[C@H]1CN(C)C(=O)Nc1cc(F)ccc1F	nt	+
C[C@@H]1CN([C@H](C)CO)C(=O)c2cc(NC(=O)c3ccncc3)ccc2O[C@@H](C)CCCCO[C@H]1CN(C)Cc1ccc(C(=O)O)cc1	nt	i
COc1ccc([Si](C)(C)[C@@H]2[C@@H](CCn3cc(CCO)nn3)O[C@]3(C(=O)N(Cc4ccc(N5CCOC5=O)cc4)c4ccccc43)[C@H]2C)cc1	23.6*	i
CSc1ccc(C2C(C(=O)c3sc(C)nc3C)C(=O)C(=O)N2Cc2cccnc2)cc1 (stereo not given)	-0.9	+
COc1cccc(NC(=O)CCCC(=O)O)c1	-0.6	i
C[C@H](CO)N1C[C@H](C)[C@@H](CN(C)S(=O)(=O)c2cn(C)cn2)Oc2c(NC(=O)Nc3cccc4ccccc34)cccc2C1=O	nt	i
O=C(Nc1cccc(NC(=O)c2ncn[nH]2)c1)c1cccc(Cl)c1	31.8*	i
C[C@@H]1CN([C@@H](C)CO)C(=O)c2cccc(N(C)C)c2O[C@H]1CN(C)S(=O)(=O)c1ccc(Cl)cc1	nt	i
CC(=O)Nc1ccc(NC(=O)CSc2nnc(-c3ccc(N)cc3)n2C)cc1	0.3	i
Cc1ccc(S(=O)(=O)Nc2ccc3c(c2)C(=O)N([C@H](C)CO)C[C@H](C)[C@@H](CN(C)C(=O)NC2CCCCC2)O3)cc1	-1.0	nt
C=C(C(=O)O)C(CCCCC(C)O)C(=O)O (stereo not given)	-1.8	i
C[C@@H]1CCCCO[C@H](CN(C)C(=O)CCCN(C)C)[C@@H](C)CN([C@H](C)CO)C(=O)c2cc(NS(=O)(=O)c3ccccc3)ccc2O1	-3.9	i
O=C(N[C@H]1C=C[C@@H](CC(=O)N2CCc3ccccc3C2)O[C@@H]1CO)C1CCC1	nt	i
C[C@H]1CN([C@@H](C)CO)C(=O)c2cccc(N(C)C)c2O[C@@H]1CN(C)S(=O)(=O)c1ccc(Cl)cc1	nt	+
SMILES	STK33 kin inh	ID4 binder
O=C1c2ccccc2C(=O)N1CC1CCN(Cc2cccc(OCCO)c2)CC1	-1.4	i
Cc1ccc(S(=O)(=O)NC2CCN(Cc3ccc(OCCO)cc3)CC2)cc1	2.4	+
C=C(C(=O)/C=C/C(C)(C)O)C1CC2O[C@]2(C)C(=O)[C@H]1OC(=O)CC(C)C (stereo not given in full)	3.7	nt
C[C@@H]1CN([C@H](C)CO)C(=O)c2cc(-c3cccc(F)c3)cnc2O[C@@H]1CN(C)C(=O)Nc1cc(F)ccc1F	nt	i
CNc1nc(Oc2ccc(=O)[nH]n2)nc(N2CCOCC2)n1	-2.4	i
COc1ccccc1C1=NOC(Cn2c(NCc3ccccc3)nc3c2c(=O)n(C)c(=O)n3C)C1 (stereo not given)	3.2	+
C[C@H](CO)N1C[C@H](C)[C@@H](CN(C)C(=O)Nc2ccc(C(F)(F)F)cc2)Oc2ccc(NS(C)(=O)=O)cc2CC1=O	nt	i
Cc1ccc(S(=O)(=O)N[C@@H](Cc2ccccc2)C(=O)CCl)cc1	8.2	nt
O=S(=O)(N[C@@H]1CCCN(Cc2cccc(OCCO)c2)C1)c1ccc(-c2ccccc2)cc1	-0.9	i
Cc1ccc2cc(S(=O)(=O)NCCC(=O)O)ccc2c1	-4.4	+
COc1ccc(S(=O)(=O)Nc2ccc3c(c2)CC(=O)N([C@@H](C)CO)C[C@H](C)[C@H](CN(C)C)O3)cc1	-3.7	i
Cc1noc(C)c1S(=O)(=O)Nc1ccc2c(c1)C(=O)N([C@@H](C)CO)C[C@H](C)[C@H](CN(C)S(=O)(=O)c1ccc(F)cc1)O2	0.2	nt
O=S(=O)(N[C@@H]1CCCN(Cc2ccc(OCCO)cc2)C1)c1ccc2ccccc2c1	nt	i
O=c1cc(-c2ccc(O[C@@H]3O[C@H](CO)[C@@H](O)[C@H](O)[C@H]3O)cc2)oc2cc(O)cc(O)c12	49.5*	i
CCCc1ccc(-c2cc(C(=O)NCc3ccccn3)c3ccccc3n2)cc1	5.1	i
O=S(=O)(N[C@@H]1CCCN(Cc2cccc(OCCO)c2)C1)c1cccc(F)c1	1.2	+
O=S(=O)(NC[C@@H]1CCCN(Cc2ccc(OCCO)cc2)C1)c1cccc2cccnc12	-2.7	nt
COc1ccc(S(=O)(=O)N(C)C[C@H]2Oc3ccc(NC(=O)Nc4cccc5ccccc45)cc3C(=O)N([C@H](C)CO)C[C@@H]2C)cc1	nt	i
Cc1ccccc1C(=O)Nc1ccc(OCC(=O)O)cc1	0.0	+
CC1(C)Oc2ccc3ccc(=O)oc3c2[C@@H](O)[C@H]1O[C@@H]1O[C@H](CO)[C@@H](O)[C@H](O)[C@H]1O	0.8	nt
C[C@@H]1CCCCO[C@@H](CN(C)C(=O)CCCN(C)C)[C@@H](C)CN([C@H](C)CO)C(=O)c2cc(NS(=O)(=O)c3ccccc3)ccc2O1	2.2	+
C[C@H](CO)N1C[C@H](C)[C@@H](CN(C)C(=O)C2CCCCC2)Oc2ncc(-c3ccccc3)cc2C1=O	nt	i
O=S(=O)(N[C@@H]1CCCN(Cc2ccc(OCCO)cc2)C1)c1cccc(F)c1	-2.9	+
C[C@@H]1CN([C@@H](C)CO)C(=O)c2cc(-c3cccnc3)cnc2O[C@H]1CN(C)C	nt	+
COc1ccc(C#Cc2cnc3c(c2)C(=O)N([C@@H](C)CO)C[C@@H](C)[C@H](CN(C)CC2CCOCC2)O3)cc1	nt	i
SMILES	STK33 kin inh	ID4 binder
COc1cc(C2OCC3C(c4cc(OC)c(OC)c(OC)c4)OCC23)cc(OC)c1OC (stereo not given)	-2.4	i
COc1ccc(S(=O)(=O)N(C)C[C@@H]2Oc3ccc(NC(=O)CCCN(C)C)cc3CC(=O)N([C@@H](C)CO)C[C@@H]2C)cc1	-0.1	i
Cn1c(=O)c2c(nc(NCCO)n2CCc2ccccc2)n(C)c1=O	0.3	i
COc1cccc(CN2CCN(Cc3cccc([N+](=O)[O-])c3)CC2)c1OC	-0.3	i
Nc1cccc(-c2cc3c(Oc4cccc(O)c4)ncnc3[nH]2)c1	69.3*	nt
COc1cc2c(c(OC)c1OC)CCc1cc(O)c(O)cc1-2	21.4*	nt
O=C(CSc1nnnn1-c1ccccc1)Nc1cccc(C(=O)O)c1	-0.2	i
O=C(Nc1cc(F)ccc1F)N[C@H]1C=C[C@@H](CC(=O)N2CCc3ccccc3C2)O[C@H]1CO	nt	i

Screens from PubChem.
